# Most compounds without a hit are left out; they make up all but 4% or so of the library.
# CSC inhib: blocks cancer stem cells; cancer stem cell-like cells viability, luminescence; 1.1% of 300,000 active; inhibition, % at 7.5 µM; in the data active means inhibition above about 75%; tested in HMLE shEcad cells
# Beta cell apopt: beta cell apoptosis inhibition; INS-1E cytokine-induced death, ATP luminescence, 48 h; percent of positive-control rescue, neutral wells zero; protection from apoptosis, % (concentration not given with the values); 0.8% of 300,000 active;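 active means Every replicate reaches about 75%, or at least half do and their mean reaches it too, limit read from the data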;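 further: 0% = cytokine-treated negative control wells and 100% = positive control rescue; higher means more ATP so stronger rescue from cytokine killing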
# Shn3 3UTR inh: inhibitors of Schnurri-3 3'UTR reporter in osteoblasts. inhibition, % at 12.5 µM. 0.52% of 360,000 active. Clone20 osteoblast Shn3 3'UTR firefly luciferase, 24 h;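 active means mean inhibition of at least 75% with every replicate also reaching 75%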;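 further: 0% = median of neutral control wells and 100% = pilot-screen positive control compound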
# Gli-Sufu block: Gli-Sufu pathway antagonism; 0.74% of 340,000 active; inhibition, % at 5 µM; Sufu-KO-LIGHT fibroblasts, Gli luciferase reporter luminescence;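 active means inhibition above about 55%, limit read from the data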;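 further: 0% = DMSO-treated cells and 100% = wells with medium but no cells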
# PAX8 reporter: PAX8 transcriptional activity inhibition. RMG-I TPO-luciferase reporter, SteadyGlo, 24 h. inhibition, % at 12.6 µM. 1.2% of 360,000 active;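 active means mean replicate inhibition at least 60% with every replicate also reaching 60%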;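 further: luciferase light reporting Pax8 driven TPO promoter activity; plate controls were median of neutral control wells for no effect and mitoxantrone controls for full effect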
# Mdm2-MdmX inh: human Mdm2/MdmX binding inhibition. O15151+Q00987. SaOS-2 split-luciferase Mdm2/MdmX complementation, luminescence. inhibition, % at 8 µM. 3% of 330,000 active. AID 485346;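 active means inhibition of at least 50% at 8 µM in the primary screen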
# * marks the source's active call; other numbers are inactive results; ? = inconclusive; · = no result shown.
SMILES,CSC inhib,Beta cell apopt,Shn3 3UTR inh,Gli-Sufu block,PAX8 reporter,Mdm2-MdmX inh
Cc1cccc(-n2cc(CN(C)Cc3nccn3C)c(-c3cccc(F)c3)n2)c1,102.8*,-3.1,1.9,1.6,13.9,33.1
COc1ccc2c3c(n(C)c2c1)[C@H](CO)N(C(=O)Nc1ccc(F)cc1)CC31CCN(S(=O)(=O)c2cccc(C)c2)CC1,·,·,·,·,88.9*,·
O=C(Nc1ccc(Cn2cccn2)cc1)c1ccc(COc2ccc(Br)cc2)cc1,2.8,-0.6,1.9,16.6,·,18.7
COc1ccc(CN(C)C[C@@H]2OCCCC[C@H](C)Oc3ccc(NC(=O)Nc4ccc(C(F)(F)F)cc4)cc3C(=O)N([C@@H](C)CO)C[C@H]2C)cc1,·,·,·,·,87.5*,·
O=[N+]([O-])c1cccc(C2NCC(c3ccccc3Cl)c3c2[nH]c2ccccc32)c1 (stereo not drawn),130.5*,9.0,-6.3,38.4,22.8,28.8
COC(=O)C[C@H]1CC[C@@H]2[C@H](COc3ccc(NS(=O)(=O)c4ccccc4F)cc3C(=O)N2C)O1,·,·,·,·,-1.8,·
C[C@H]1CN([C@@H](C)CO)C(=O)c2cccc(NC(=O)C3CCCCC3)c2O[C@H]1CN(C)C(=O)Nc1ccccc1,·,·,·,·,-13.6,·
Brc1ccc(C2=CC(c3cccs3)n3ncnc3N2)cc1 (stereo not drawn),-2.7,29.8,7.4,98.2*,29.4,0.9
O=C(C[C@@H]1CC[C@@H](NC(=O)CN2CCOCC2)[C@@H](CO)O1)NC1CCCCC1,·,·,·,·,-0.5,·
CO[C@H]1CN(C)C(=O)c2cc(NC(=O)c3cnccn3)ccc2OC[C@H](C)N(CCc2ccccc2)C[C@H]1C,·,·,·,·,-2.3,·
C[C@@H]1CN([C@@H](C)CO)C(=O)c2cccc(NC(=O)Nc3ccc(C(F)(F)F)cc3)c2O[C@@H]1CN(C)C(=O)NC1CCCCC1,·,·,·,·,-9.4,·
COc1ccc(-c2cc(C(=O)N3CC4(C)CC3CC(C)(C)C4)no2)cc1 (stereo not drawn),?,0.2,-26.7,-20.9,·,27.6
CCCCCC(=O)N/N=C/c1ccc([N+](=O)[O-])o1,-18.7,44.2,-0.9,-1.0,·,9.0
COc1ccc(S(=O)(=O)Nc2ccc3c(c2)C(=O)N([C@H](C)CO)C[C@@H](C)[C@@H](CN(C)Cc2ccc4c(c2)OCO4)O3)cc1,·,·,·,·,5.2,·
Cc1cccc(NC(=O)c2onc3c2CCCC3)c1C,1.1,1.9,-36.8,11.4,·,-79.4
O=C(NNc1ccccc1)C(=O)NNS(=O)(=O)c1ccc(CCCl)cc1,105.1*,0.3,85.8*,-7.3,-20.4,-26.9
Cc1nc(C)c(C(=O)N/N=C/c2cc(Br)ccc2O)s1,65.9,80.5*,·,7.4,66.7*,49.7
Cc1ccc(S(=O)(=O)N(C)C[C@@H]2Oc3c(NC(=O)CCCCCC(=O)Nc4ccccc4N)cccc3C(=O)N([C@H](C)CO)C[C@@H]2C)cc1,·,·,·,·,17.0,·
COc1cc2[nH]c(=S)n(Cc3ccccc3)c(=O)c2cc1OC,14.8,9.1,8.1,-6.1,-4.2,12.3
Cc1oc(-c2ccc(Cl)cc2)nc1CN1CCC(C(=O)NCCCN2CCCC2=O)CC1,10.4,-0.2,18.6,4.0,17.4,21.2
O=C(C[C@H]1C=C[C@H](NC(=O)Nc2ccc(C(F)(F)F)cc2)[C@H](CO)O1)NCCN1CCCC1,·,·,·,·,-17.5,·
CN(C)C(=O)c1cccc(-c2ccc3c(c2)[C@H]2[C@H](CCN2Cc2nccs2)[C@@H](CO)N3)c1,·,·,·,·,-2.7,·
O=c1oc2cc(O)ccc2cc1-c1nc2c(s1)CCc1ccccc1-2,83.1*,0.3,0.4,-1.3,2.8,·
C[C@@H]1CN([C@@H](C)CO)C(=O)c2cc(C3=CCCC3)cnc2O[C@@H]1CN(C)S(C)(=O)=O,·,·,·,·,-25.1,·
COc1ccc(CCN2C(=O)C=CC2=O)cc1OC,·,·,62.9,6.1,95.4*,·
SMILES,CSC inhib,Beta cell apopt,Shn3 3UTR inh,Gli-Sufu block,PAX8 reporter,Mdm2-MdmX inh
C[C@@H]1CN([C@H](C)CO)C(=O)c2cc(NC(=O)Nc3ccc(C(F)(F)F)cc3)ccc2O[C@@H](C)CCCCO[C@H]1CN(C)C(=O)Nc1ccc(F)cc1,·,·,·,·,84.1*,·
CCN(CC)CCC(=O)Nc1cccc2c1C(=O)c1ccccc1C2=O,24.7,98.0*,-18.9,-12.2,-60.5,46.1
CCN(CC)C(=O)[C@H]1C[C@H](CC(=O)NCCCN(C)C)C(=O)N2CCc3c([nH]c4cc(-c5ccco5)ccc34)[C@]12C,·,·,-12.9,1.1,5.0,34.1
CCCOc1ccc(-c2nc(N3CCN(CC)CC3)c3ccccc3n2)cc1,88.2*,6.6,6.2,4.4,-1.6,35.6
CCCN(C)C[C@@H]1OCc2cnnn2CCCC(=O)N([C@@H](C)CO)C[C@H]1C,·,·,·,·,-12.2,·
CC(C)c1cn([C@H]2C[C@@H]3O[C@@H](CO)CC[C@@H]3O[C@@H]2CCc2ccc(C#CC3(O)CCCC3)cc2)nn1,·,·,·,·,6.0,·
COc1cc(OC)cc(C(=O)NCC(=O)N2CCN(c3ccc(O)cc3)CC2)c1,1.3,-1.2,-23.6,58.0*,1.1,-5.5
CC1CCN(CC(=O)Nc2ccccc2Sc2ccccc2)CC1,116.7*,-4.3,7.5,6.5,-27.3,-22.0
O=[N+]([O-])c1ccc2nc(SCc3cn4ccccc4n3)[nH]c2c1,-7.9,-1.2,2.9,7.6,102.2*,7.2
CN1CCN(Cc2ccc(Sc3ccc(Cl)cc3)c([N+](=O)[O-])c2)CC1,86.0*,4.3,17.1,24.9,2.7,23.1
O=C(N/N=C\c1ccc2c(c1)OCO2)c1ccc(Cn2cc(Br)c([N+](=O)[O-])n2)o1,84.5*,4.2,-1.6,12.7,-2.6,-10.4
CNC(=O)COC(=O)c1cc(NC(=O)c2ccco2)c(OC)c(OC)c1,·,-0.6,0.3,4.5,-23.4,3.9
Cc1ccc(S(=O)(=O)N2CCCCC2)cc1NC(=O)Cc1c[nH]c2ccccc12,0.2,1.7,-2.4,0.6,152.8*,22.2
CCCCCCSc1cc(-c2nc3cc(C)ccn3c2NCCCC)ccc1OC,77.2*,7.6,69.2,6.0,32.6,16.1
Cc1ccccc1-c1ccc([C@@H]2[C@H](CO)N3CCCCN(C(=O)Nc4cccc(F)c4)C[C@@H]23)cc1,·,·,·,·,107.9*,·
Cc1cccc(C)c1OCCCCN1CCNCC1,35.3,-7.6,-53.4,16.5,-37.0,19.2
COC(=O)c1ccc(C)cc1,·,·,7.1,-0.5,·,13.8
CC(=O)N1C[C@@H]2[C@H](c3ccccc31)[C@H](CO)N2C(=O)c1ccc(F)cc1,·,·,·,·,-7.9,·
Cc1ccc(S(=O)(=O)Nc2ccc3c(c2)nc(CCN2CCCC2)n3C)cc1,39.7,26.7,9.6,8.0,93.6*,49.2
